Assay results from PubChem BioAssay (EPA / NIEHS).
Results filed as inconclusive are left out. Calls of active or inactive are those of the source. Rule for the calls: active = hit-call score of the fitted dose curve at least 0.9, where 1 is the maximum; inconclusive = response in the unintended direction; inactive = score below 0.9.

Assays:
[1] = TOX21_p53_BLA_p2_viability: Viability Assessment in the Tox21 HCT-116 p53 Agonism Beta-lactamase Assay, Phase 2 (AID 2283591);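 note: compound exposure lasted 16 h at 37 °C; actives lower the ATP signal meaning cytotoxicity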
How it was run: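 HCT116 p53-bla cells, 4000/well, dosed after 5 h plating (217-fold dilution of DMSO stocks) and incubated 16 h at 37C. Viability taken as cellular ATP by CellTiter-Glo luminescence after 30 min RT; signal loss marks cytotoxicity.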

[2] = target: Cellular tumor antigen p53 (Homo sapiens) (UniProt P04637); test: TOX21_p53_BLA_p2_ratio: Tox21 HCT-116 p53 Agonism Beta-lactamase Assay, Ratio, Phase 2 (AID 2283592)
Sequence of Cellular tumor antigen p53 (Homo sapiens) (P04637 whole entry, looked up): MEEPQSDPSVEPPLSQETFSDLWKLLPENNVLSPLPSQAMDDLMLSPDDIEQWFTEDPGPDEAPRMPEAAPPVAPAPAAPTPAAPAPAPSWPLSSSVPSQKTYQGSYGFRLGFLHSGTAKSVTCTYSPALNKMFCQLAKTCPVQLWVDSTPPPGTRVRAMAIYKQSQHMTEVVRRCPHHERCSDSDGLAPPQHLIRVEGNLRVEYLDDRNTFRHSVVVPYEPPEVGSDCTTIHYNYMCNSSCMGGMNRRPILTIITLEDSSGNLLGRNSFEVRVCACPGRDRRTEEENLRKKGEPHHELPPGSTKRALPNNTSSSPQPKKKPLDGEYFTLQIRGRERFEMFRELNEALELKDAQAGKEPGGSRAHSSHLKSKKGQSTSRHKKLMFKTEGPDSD
How it was run: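 In this cell-based reporter format, HCT116 cells were dosed with chemicals delivered from DMSO by 217-fold dilution and incubated 16 h at 37C. Emission at 460 and 530 nm after 2 h CCF4-AM loading provided the ratio, fitted upward versus DMSO.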

[3] = TOX21_p53_BLA_p3_viability: Viability Assessment in the Tox21 HCT-116 p53 Agonism Beta-lactamase Assay, Phase 3 (AID 2283593);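 note: cells exposed to compound for 16 h before reading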
How it was run: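 HCT116 cells, 4000/well, dosed 5 h after plating by pin transfer (217-fold dilution from DMSO stock) and incubated 16 h at 37C, 5% CO2. Viability read as ATP luminescence with CellTiter-Glo after 30 min at room temperature.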

[4] = target: Cellular tumor antigen p53 (Homo sapiens) (UniProt P04637); test: TOX21_p53_BLA_p5_ratio: Tox21 HCT-116 p53 Agonism Beta-lactamase Assay, Ratio, Phase 5 (AID 2283599)
How it was run: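 HCT-116 p53-bla cells (4000/well) plated 5 h, dosed with compound (217-fold DMSO dilution) for 16 h at 37 C; CCF4-AM substrate 2 h at room temperature. Activity is the 460/530 nm emission ratio (405 nm excitation), fitted in gain-of-signal direction versus DMSO.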

[5] = target: Cellular tumor antigen p53 (Homo sapiens) (UniProt P04637); test: TOX21_p53_BLA_p3_ratio: Tox21 HCT-116 p53 Agonism Beta-lactamase Assay, Ratio, Phase 3 (AID 2283596)
How it was run: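 HCT116 p53-bla cells (4000/well) given compound in DMSO (217-fold dilution) after 5 h, incubated 16 h at 37C. CCF4-AM substrate 2 h at room temperature; 460/530 nm emission ratio, gain fitted against DMSO.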

[6] = TOX21_p53_BLA_p4_viability: Viability Assessment in the Tox21 HCT-116 p53 Agonism Beta-lactamase Assay, Phase 4 (AID 2283597);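 note: hits lower the luminescence signal meaning cytotoxicity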
How it was run: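 We seeded HCT116 p53 reporter cells at 4000/well and waited 5 h. We then added compounds in DMSO at a 217-fold dilution and incubated for 16 h. Viability was read as CellTiter-Glo luminescence after 30 min at RT.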

[7] = TOX21_p53_BLA_p5_viability: Viability Assessment in the Tox21 HCT-116 p53 Agonism Beta-lactamase Assay, Phase 5 (AID 2283600)
How it was run: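 Compounds, pinned from DMSO at 217-fold dilution, were left on the cells for 16 h. The viability endpoint was ATP content measured by CellTiter-Glo luminescence, where falling signal reflects cytotoxicity.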

[8] = target: Cellular tumor antigen p53 (Homo sapiens) (UniProt P04637); test: TOX21_p53_BLA_p4_ratio: Tox21 HCT-116 p53 Agonism Beta-lactamase Assay, Ratio, Phase 4 (AID 2283601)
How it was run: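 HCT-116 p53 beta-lactamase reporter cells (4000/well) preincubated 5 h, then compound (217-fold dilution of DMSO stock) for 16 h at 37C. CCF4-AM substrate added 2 h at room temperature; 460/530 nm emission ratio fitted upward versus DMSO.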

Measured: AC50

CN1CCC(O)(c2ccc(F)cc2)C(C(=O)c2ccc(F)cc2)C1 (stereo not drawn)
inactive: [1] | [2] | [3] | [4]

C=CCOCC1CO1 (stereo not drawn)
inactive: [1] | [2] | [5] | [6] | [4] | [7]

CCCCCCCCCCCOC(=O)c1ccccc1C(=O)OCCCCCCCCCCC
inactive: [1] | [2] | [5] | [6] | [4] | [7] | [8]

C=CC=O
inactive: [1] | [2] | [5] | [6] | [4] | [7]

O=P(O)(O)C(Cl)(Cl)P(=O)(O)O
inactive: [1] | [2] | [5] | [6] | [4] | [7] | [8]

O=C(O)CC[N+](=O)[O-]
inactive: [1] | [2] | [3] | [4] | [7] | [8]

O=C(O)c1cc(Cl)ccc1Cl
inactive: [1] | [2] | [5] | [6] | [4] | [7]

OCC(Br)CBr (stereo not drawn)
inactive: [1] | [2] | [5] | [6] | [4] | [7] | [8]

CCCCN=C=O
inactive: [1] | [2] | [3] | [6] | [8]

Nc1ccncc1
inactive: [1] | [2] | [3] | [4] | [7] | [8]

CCN(CC)CCOC(=O)C(O)(c1ccccc1)c1ccccc1
inactive: [1] | [2] | [3] | [7]

COC(=O)[C@]12CCC(C)(C)C[C@H]1[C@H]1C(=O)C=C3[C@@]4(C)C=C(C#N)C(=O)C(C)(C)[C@@H]4CC[C@@]3(C)[C@]1(C)CC2
active: [1] 1.83 µM | [2] 29.2 µM | [5] 15.3 µM | [6] 1.99 µM | [4] 31.7 µM | [7] 2.57 µM | [8] 7.4 µM

N#CC1(N=NC2(C#N)CCCCC2)CCCCC1
inactive: [1] | [2] | [3] | [4] | [8]

O=C(Cl)OCc1ccccc1
inactive: [1] | [2] | [3] | [4] | [7] | [8]

CCCC(C)(COC(N)=O)COC(N)=O
inactive: [1] | [2] | [5] | [6] | [4] | [7] | [8]

SCc1ccccc1
inactive: [1] | [2] | [3] | [8]

Cc1ccc2c(c1)C1CN(C)CCC1N2 (stereo not drawn)
inactive: [1] | [2] | [3] | [4] | [8]
